From PubChem BioAssay (NCI)
About 79,000 compounds went through this panel and 15% of them were active in at least one assay; those are over-represented in the sample as a whole. Values without a mark were called inactive. Calls of active or inactive are those of the source. Rule as the data show it: active = growth inhibition above about 70%; inactive = the rest.

What was measured:
[1] = NCI Yeast Anticancer Drug Screen. Data for the rad50 strain (AID 155);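 also: 0% = growth of vehicle-only cultures of the same strain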; details: S. cerevisiae rad50 strain growth inhibition; at 50.0 µM; active compounds read high
Outline: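 Readout: growth inhibition relative to vehicle-treated cultures. Compound exposure was carried out in a genetically defined yeast strain deficient in DNA damage repair.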

[2] = NCI Yeast Anticancer Drug Screen. Data for the mec2-1 strain (AID 157); details: S. cerevisiae mec2-1 strain, at 50.0 µM, active compounds read high
Outline: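 Compounds were applied to mec2-1 yeast cells. Their growth was then compared with that of vehicle-treated cultures to give growth inhibition.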

[3] = NCI Yeast Anticancer Drug Screen. Data for the sgs1 mgt1 strain (AID 161);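 also: 0% = growth of cultures given vehicle only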; details: S. cerevisiae sgs1 mgt1 strain, at 50.0 µM, active compounds read high
Outline: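 Percent growth inhibition was derived by comparing compound-exposed mutant yeast with vehicle-exposed cultures. The strain carries alterations in DNA damage repair.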

[4] = NCI Yeast Anticancer Drug Screen. Data for the cln2 rad14 strain (AID 165);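 also: 0% = growth equal to vehicle treated cultures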; details: S. cerevisiae cln2 rad14 strain, at 50.0 µM, active compounds read high
Outline: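 Strain: cln2 rad14 yeast, altered in cell cycle control and DNA damage repair. Read-out: growth inhibition vs vehicle.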

[5] = NCI Yeast Anticancer Drug Screen. Data for the bub3 strain (AID 167); details: S. cerevisiae bub3 mutant strain, at 50.0 µM, active compounds read high
Outline: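 Readout: yeast growth inhibition, expressed relative to vehicle-only wells. The test organism is a mutant strain from a panel with lesions in DNA repair or checkpoint genes.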

[6] = NCI Yeast Anticancer Drug Screen. Data for the mlh1 rad18 strain (AID 175); details: S. cerevisiae mlh1 rad18 strain growth inhibition; at 50.0 µM; active compounds read high
Outline: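 A repair-deficient yeast strain is exposed to test compound, and growth is scored relative to vehicle-treated controls.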

SMILES | growth inhibition [1] | growth inhibition [2] | growth inhibition [3] | growth inhibition [4] | growth inhibition [5] | growth inhibition [6]
C/C(CCl)=N/NC1=NC(C)(CCC2(C)N=C(N/N=C(/C)CCl)SP2(=O)NC23CC4CC(CC(C4)C2)C3)P(=O)(NC23CC4CC(CC(C4)C2)C3)S1 (stereo not given) | -9.25% | 1.15% | 16.8% | -21.8% | -19.5% | -28.8%
CN(C)P(=O)(N(C)C)N(C)C.[CH3][Sn]([CH3])([Cl])[Cl] | 5.75% | -1.2% | 52.4% | 49.9% | 63.8% | 82.2% (active)
COc1cc2c(ccc3c4cc(OC)c(OC)cc4c[n+](C)c23)cc1O | -21.7% | -17.9% | -9.9% | 16.4% | -23.8% | -65.8%
O=C(Nc1c(O)[nH]c(=S)[nH]c1=O)c1ccco1 | -24.1% | -4.8% | -10.8% | -4.35% | -13.2% | -16%
FC(F)(F)c1cccc(NC2=NCCS2)c1 | -22.2% | -46.1% | 0% | -5.6% | 17.9% | -42.8%
Cc1ccc(N=C2OP(=O)(Nc3ccc(C)cc3)Oc3ccccc32)cc1 (stereo not given) | -11.3% | -44.8% | -23.6% | 0.3% | -6% | -19.9%
CC(C)N([PH2+]N(C(C)C)C(C)C)C(C)C.[C-]#[O+].[C-]#[O+].[C-]#[O+].[C-]#[O+].[C-]#[O+].[Mo] | 9.4% | 15.9% | -2.2% | 17.1% | 6.35% | -1.35%
COc1ccc2c(=O)c3ccccc3oc2c1CN(CCCl)CCCl | 19.9% | 16.4% | -5.2% | 13.2% | -3.1% | -8.25%
O=[As](O)(O)c1cccc(O)c1 | -6.8% | -7.25% | -8.65% | 3.7% | 9.25% | -16.1%
CC(=O)Oc1cccc(C#N)c1 | -3.1% | 1.25% | 1.7% | -24.8% | 6.65% | 5.05%
[N-]=[N+]=NC(=O)Nc1ccccc1F | -6.4% | -1.1% | -14.6% | -19.3% | -19.6% | 16.1%
CC(=O)OC1CC2(C)C(=CC1C1SCCS1)CCC1C2CCC2(C)C(OC(C)=O)CCC12 (stereo not given) | -7.6% | 3.2% | -31.5% | 14.7% | -49.5% | 11.3%
O=C(O)C(CP(=O)(O)O)=C(Cl)Cl | -21.4% | 12.3% | -13.9% | -8.95% | -6.15% | -9.75%
O=S(=O)(F)c1ccccc1S(=O)(=O)Cl | 11.7% | -2.55% | 15.6% | 16.4% | 12.4% | 21.6%
CC1(C)O[C@]2(C)CC[C@@H]1[C@@H](O)[C@@H]2N1CCCC1 | 1.75% | -8.6% | -6.75% | -33.4% | -6.75% | 0.15%
CCCCCC(=O)C[n+]1ccccc1 (tested in a mixture with another compound) | -11.7% | -1.4% | -20% | -36% | 24.4% | -9.15%
O=S(=O)(C(Cl)Cl)C(Cl)(Cl)S(=O)(=O)C(Cl)Cl | -11.4% | -53% | 5.8% | -40.2% | 5.1% | 13.1%
CCC1(C(C)=O)CN2CCc3cc(OC)c(OC)cc3C2N2CCc3ccc(OC)c(OC)c3C21 (stereo not given) | 96.9% (active) | 97.8% (active) | 97.7% (active) | 96.7% (active) | 98.5% (active) | 98% (active)
CCC(C#N)N1CC1 (stereo not given) | -7.05% | 12.7% | -6.4% | 18.1% | -4.35% | 6%
CC(Cl)CN(CC(C)Cl)c1ccc2c(c1)Cc1ccccc1-2 (stereo not given) | -20.8% | -10.1% | 2.65% | -46.9% | 23.1% | 9%
